The values below come from PubChem BioAssay (Tox21).

Molecules are shown by their SMILES. Unmarked numbers belong to inactive results. Results filed as inconclusive are left out. Calls of active or inactive are those of the source. Unless noted, calls come from the whole dose curve; as a rule, active = well fitted curve in the direction sought with a large enough effect in the repeat runs; inconclusive = weak or mixed curves; inactive = no such curve, though single readings can be large; an effect the other way counts as inactive or inconclusive.

For assay [1], the target named is Luciferin 4-monooxygenase (Photinus pyralis) (UniProt P08659). The assay can be described thus: qHTS assay to identify small molecule inhibitors of firefly luciferase (AID 1224835). Note: nearly all actives have a fitted effect of over 25% in size. Note: potency is the fitted concentration of half-maximal effect. In a few lines: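 Biochemical qHTS: compounds run as interplate titrations against purified firefly enzyme, with D-luciferin and ATP each at its KM concentration. Light output recorded by CCD imaging.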
On the technique in general: Quantitative high-throughput screening tests each substance at several concentrations.

The nature of assay [2]: qHTS assay to identify small molecule antagonists of the constitutive androstane receptor (CAR) signaling pathway - cell viability counter screen (AID 1224837). Note: nearly all actives have a fitted effect of over 45% in size. In outline:
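Using CellTiter-Fluor, viability is scored in HepG2 cells stably carrying hCAR and a 2.2kb CYP2B6 reporter after 23 hr compound exposure across 15 concentrations, with CITCO present at 50 nM.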

Assay [3] concerns the target Nuclear receptor subfamily 1 group I member 3 (Homo sapiens) (UniProt Q14994). The assay is described as follows: qHTS assay to identify small molecule antagonists of the constitutive androstane receptor (CAR) signaling pathway (AID 1224838).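 Note: HepG2 cells stably expressing hCAR with CYP2B6 luciferase reporter stimulated by CITCO; nearly all actives have a fitted effect of over 40% in size.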 In a few lines:
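Reporter luminescence was quantified after 24 h exposure of hCAR/CYP2B6-2.2kb double-stable HepG2 cells to compounds at 15 concentrations in the presence of 50 nM CITCO final.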

A short description of assay [4]: qHTS assay to identify small molecule antagonists of the estrogen related receptor signaling pathway with the pleiotropic PPARgamma coactivator (PGC) from Tox21 10K library - cell viability counter screen (AID 1224840; active = well fitted cell-killing curve with a large enough effect in the repeat runs, not every such curve was filed as active; note: nearly all actives have a fitted effect of over 40% in size). In outline: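 Here the PGC/ERR cells serve as a cytotoxicity control: they are exposed to compounds for 17.5 hours at 37 C, and live-cell signal is quantified using CellTiter-Fluor fluorescence.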

Assay [5] can be described thus: qHTS assay to identify small molecule agonists of the estrogen related receptor signaling pathway with the pleiotropic PPARgamma coactivator (PGC) from Tox21 10K library (AID 1224842). Note: nearly all actives have a fitted effect of over 15% in size. In a few lines:
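PGC/ERR reporter cell line, 2,000 cells per well, incubated 6 h at 37 C before 23 nL compound in DMSO was added. After 18 h at 37 C, One-Glo luminescence read following 30 min at room temperature.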

Assay [6] has as its target Thyrotropin receptor (Homo sapiens) (UniProt P16473). The assay can be described thus: qHTS assay to identify small molecule agonists of the thyroid stimulating hormone receptor (TSHR) signaling pathway (AID 1224843; calls by dose curve; note: nearly all actives have a fitted effect of over 45% in size). In outline:
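TSHR-HEK293 cells in agonist mode, 30 min room-temperature step, then cAMP measured by competitive HTRF (cAMP-d2 with anti-cAMP cryptate) after 1 h at room temperature. Tested at 15 concentrations in triplicate.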

A short description of assay [7]: qHTS assay to identify small molecule agonists of the hypoxia (HIF-1) signaling pathway - cell viability counter screen (AID 1224844; calls by dose curve; note: nearly all actives have a fitted effect of over 50% in size; note: potency is the fitted concentration of half-maximal effect). In a few lines: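 Multiplexed with the HRE beta-lactamase assay, this viability read used CellTiter-Glo luminescence (30 min, RT) on HRE-bla ME-180 cells treated 17 hrs with compounds in 0.5% dialyzed FBS medium.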
A short description of assay [8]: qHTS assay to identify small molecule agonists of H2AX (AID 1224845; active = well fitted activation curve with a large enough effect in the signal ratio in the repeat runs, not every such curve was filed as active; the % refers to the signal ratio). In a few lines: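 Wild-type CHO-K1 cells, plated overnight, exposed 3hr at 37C to 15 concentrations (0.76% DMSO final). Lysed, then HTRF anti-pH2AX (S139) cryptate and anti-H2AX-d2 antibodies, 24 hr room temperature; 665/620 nm emission read.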
A short description of assay [9]: qHTS assay to identify small molecule agonists of H2AX - cell viability counter screen (AID 1224847; calls by dose curve; note: top concentration of the series differs between compounds; nearly all actives have a fitted effect of over 30% in size). In outline:
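We seed wild-type CHO-K1 cells overnight, treat them for 3 hr at 37C with compounds in 15-concentration series, and quantify remaining viability by CellTiter-Glo luminescence.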

The nature of assay [10]: qHTS assay to identify small molecule agonists of the estrogen related receptor (ERR) signaling pathway from Tox21 library (AID 1224849; calls by dose curve; note: nearly all actives have a fitted effect of over 15% in size). Conditions: ERR reporter cell line, ONE-Glo luciferase, 18 h; at 92.4 µM (top of the series) unless noted. In a few lines: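 Six hours post-seeding at 37 C/5% CO2, ERR cells receive DMSO-solubilised compounds; after 18 h at 37 C, ONE-Glo reagent is applied and luminescence recorded.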

Assay [11] in a line: qHTS RealTime-Glo MT Cell Viability Assay in HepG2 cells - 24 hour (AID 1224867). Note: nearly all actives have a fitted effect of over 50% in size. In outline: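 HepG2 cells (600/well) were dispensed with RealTime-Glo reagents, incubated 5 h at 37 °C, then treated with compounds in DMSO for up to 40 h. Nonlytic NanoLuc luminescence reflecting viable cells was read at each stated time point.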
Assay [12] in a line: qHTS RealTime-Glo MT Cell Viability Assay in HEK293 cells - 32 hour (AID 1224868). For activity change, negative = cytotoxic: top concentration of the series differs between compounds. Note: nearly all actives have a fitted effect of over 50% in size. Note: potency is the fitted concentration of half-maximal effect. In outline: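 HEK293 cells seeded with NanoLuc/prosubstrate reagent, rested 5 h at 37 C, then dosed and kept at 37 C up to 40 h. Nonlytic real-time luminescence from viable cells read at 0, 8, 16, 24, 32 and 40 h.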
The nature of assay [13]: A CellTox Green Cytotoxicity Assay to monitor cytotoxicity in HEK293 cells - 0 hour (AID 1224869). Note: nearly all actives have a fitted effect of over 50% in size. In a few lines: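 Seeding of HEK293 cells together with cytotoxicity dye preceded a 5 h incubation at 37 C/5% CO2. Test compounds in DMSO were then added and fluorescence monitored across 40 h.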
Assay [14] can be described thus: qHTS RealTime-Glo MT Cell Viability Assay in HepG2 cells - 40 hour (AID 1224870). Note: nearly all actives have a fitted effect of over 50% in size. In outline:
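HepG2 cells (600/well) mixed with RealTime-Glo MT reagent, settled 5 h at 37 C/5% CO2 before compound addition. Nonlytic NanoLuc luminescence from viable-cell prosubstrate reduction read repeatedly during 40 h treatment at 37 C.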

A short description of assay [15]: qHTS assay to identify small molecule agonists of the constitutive androstane receptor (CAR) signaling pathway - cell viability counter screen (AID 1224836). Note: nearly all actives have a fitted effect of over 45% in size. In a few lines: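 Counter screen multiplexed with the CAR reporter readout: HepG2 cells co-transfected with hCAR and the CYP2B6-2.2kb construct receive a 15-concentration compound series and 0.75 uM PK11195 (final), then CellTiter-Fluor fluorescence is read after 23 h.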

The nature of assay [16]: qHTS assay to identify small molecule agonists of the hypoxia (HIF-1) signaling pathway (AID 1224846; active = well fitted activation curve with a large enough effect in the signal ratio in the repeat runs, not every such curve was filed as active; the % refers to the signal ratio). In outline:
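Hypoxia-pathway activation was scored as increased beta-lactamase from an HRE-controlled reporter in ME-180 cells; plated at 2,000 cells per well with 0.5% dialyzed FBS, they were exposed 17 hrs to compounds and then given CCF4-AM.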

The nature of assay [17]: qHTS assay to identify small molecule antagonists of the estrogen related receptor signaling pathway with the pleiotropic PPARgamma coactivator (PGC) from Tox21 10K library (AID 1224841; call rule not given here). In a few lines:
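Each well held 2,000 PGC/ERR cells, pre-incubated six hours (37 C, 5% CO2). Test substances in DMSO were added by pin tool and left for 18 h at 37 C before luciferase detection by One-Glo.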

The nature of assay [18]: qHTS assay to identify small molecule antagonists of the estrogen related receptor (ERR) signaling pathway from Tox21 library (AID 1224848). Note: nearly all actives have a fitted effect of over 50% in size. In a few lines:
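ERR reporter cell line (from NTP) seeded 2,000 cells/well, rested 6 h at 37 C/5% CO2, then pin-dosed with compounds in DMSO. After 18 h at 37 C, ONE-Glo added; luminescence read after 30 min at room temperature.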

Assay [19] addresses Nuclear receptor subfamily 1 group I member 3 (Homo sapiens) (UniProt Q14994). The assay can be described thus: qHTS assay to identify small molecule agonists of the constitutive androstane receptor (CAR) signaling pathway (AID 1224839). Note: nearly all actives have a fitted effect of over 15% in size. Note: potency is the fitted concentration of half-maximal effect. In outline: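 A 15-concentration quantitative screen uses HepG2 cells co-transfected stably with human CAR and CYP2B6-2.2kb reporter. Treatment lasts 24 h with 0.75 uM PK11195 final present; ONE-Glo luminescence is the signal.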
% is set by controls: 0 for no effect and ±100 for the full control effect.

Luciferin 4-monooxygenase (Photinus pyralis), sequence (P08659 whole entry, looked up): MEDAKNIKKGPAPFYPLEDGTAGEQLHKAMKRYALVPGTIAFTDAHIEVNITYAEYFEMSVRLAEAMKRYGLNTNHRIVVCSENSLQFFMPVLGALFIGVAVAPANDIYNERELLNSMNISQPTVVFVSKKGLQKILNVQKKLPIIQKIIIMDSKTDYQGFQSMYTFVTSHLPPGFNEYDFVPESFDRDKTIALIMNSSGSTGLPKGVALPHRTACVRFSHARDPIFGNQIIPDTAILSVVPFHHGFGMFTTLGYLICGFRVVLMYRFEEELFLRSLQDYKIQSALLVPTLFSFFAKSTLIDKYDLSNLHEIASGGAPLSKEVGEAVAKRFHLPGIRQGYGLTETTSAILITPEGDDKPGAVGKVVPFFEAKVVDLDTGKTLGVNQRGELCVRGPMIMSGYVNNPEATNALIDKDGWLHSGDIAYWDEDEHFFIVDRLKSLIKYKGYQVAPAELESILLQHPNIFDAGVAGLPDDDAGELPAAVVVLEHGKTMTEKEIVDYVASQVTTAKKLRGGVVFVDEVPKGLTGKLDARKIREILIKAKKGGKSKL
Nuclear receptor subfamily 1 group I member 3 (Homo sapiens), sequence (Q14994 whole entry, looked up): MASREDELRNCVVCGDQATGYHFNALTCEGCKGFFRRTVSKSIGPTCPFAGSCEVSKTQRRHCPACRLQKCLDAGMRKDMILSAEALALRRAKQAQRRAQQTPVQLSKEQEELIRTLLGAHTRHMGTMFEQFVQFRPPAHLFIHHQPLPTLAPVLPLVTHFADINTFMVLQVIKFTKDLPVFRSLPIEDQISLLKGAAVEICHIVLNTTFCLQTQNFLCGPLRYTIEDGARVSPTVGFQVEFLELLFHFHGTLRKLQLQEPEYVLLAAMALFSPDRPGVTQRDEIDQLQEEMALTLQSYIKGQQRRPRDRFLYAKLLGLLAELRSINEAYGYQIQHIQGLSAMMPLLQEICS
Thyrotropin receptor (Homo sapiens), sequence (P16473 whole entry, looked up): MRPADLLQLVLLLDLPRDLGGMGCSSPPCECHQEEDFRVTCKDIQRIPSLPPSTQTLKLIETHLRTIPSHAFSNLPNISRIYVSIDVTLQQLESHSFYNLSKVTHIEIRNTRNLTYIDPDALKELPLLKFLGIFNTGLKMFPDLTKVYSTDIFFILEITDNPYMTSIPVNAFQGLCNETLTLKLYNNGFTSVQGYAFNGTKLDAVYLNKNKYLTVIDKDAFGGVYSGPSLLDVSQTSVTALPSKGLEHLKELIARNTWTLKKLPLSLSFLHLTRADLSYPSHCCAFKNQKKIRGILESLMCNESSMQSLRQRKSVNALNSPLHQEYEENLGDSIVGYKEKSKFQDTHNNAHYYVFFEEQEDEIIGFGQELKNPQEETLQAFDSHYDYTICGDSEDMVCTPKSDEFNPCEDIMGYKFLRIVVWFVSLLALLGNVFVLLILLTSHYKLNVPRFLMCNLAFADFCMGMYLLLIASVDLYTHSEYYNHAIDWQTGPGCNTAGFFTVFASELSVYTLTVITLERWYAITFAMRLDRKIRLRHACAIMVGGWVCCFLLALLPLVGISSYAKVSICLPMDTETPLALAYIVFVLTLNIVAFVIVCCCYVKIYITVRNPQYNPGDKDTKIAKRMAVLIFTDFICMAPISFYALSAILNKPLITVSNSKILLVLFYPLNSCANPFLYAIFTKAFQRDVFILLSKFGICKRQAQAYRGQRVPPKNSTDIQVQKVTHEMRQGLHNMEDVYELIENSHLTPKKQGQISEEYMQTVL

Take `CN1CCN(C2=Nc3ccccc3Oc3ccc(Cl)cc32)CC1`: the Potency result in assay [1], in [2], in assay [3], in [4], in assay [5] and in assay [6] was “inactive” throughout. For the same molecule, the Potency result in assay [7], in assay [8], in [9], in assay [11], in assay [12] and in assay [13] was “inactive” each time. Further, the Potency result in assay [14] was “inactive”. Besides, the activity change, positive = activation in assay [10] was -21.9% [at 42.5 µM].

Turning to `CCNCCO`, the Potency entry in [1], in [15], in assay [2], in assay [4], in assay [6] and in assay [7] was “inactive” each time. In addition, the Potency result in assay [9], in assay [11], in assay [12], in assay [13] and in assay [14] was “inactive” throughout. The call in assay [16] was inactive.

For the molecule `NC(Cc1ccc(F)cc1)C(=O)O` (configuration not stated), the activity change, negative = inhibition in [1] was 1.28% [at 10.5 µM]. Besides, the viability change, negative = cytotoxic in [4] is 2.83% [at 8.39 µM]. The activity, negative = inhibition was 25.2% [at 8.39 µM] in assay [17] and 1.15% [at 8.39 µM] in assay [18]. Also, the values for the activation in assay [5] and in [6] were 1.4% [at 8.39 µM] and 1.31% [at 8.39 µM], respectively. Further, the activity change, negative = cytotoxicity was 1.08% [at 6.97 µM] in assay [7], 0.454% [at 14 µM] in assay [9] and -1.43% [at 6.97 µM] in [11]. For the same molecule, in assay [8], the activation (H2AX phosphorylation) was -2.92% [at 14 µM]. Also, the activity change, positive = activation in assay [10] was 0.59% [at 8.39 µM]. Also, the activity change, negative = cytotoxic in assay [12] is -0.0847% [at 6.97 µM]; in assay [14], -10.7% [at 6.97 µM]. For the same molecule, the cytotoxicity in assay [13] is 7.03% [at 6.97 µM].

As for `CC(C)C1=CC2=CC[C@@H]3[C@](C)(CCC[C@@]3(C)C(=O)O)[C@H]2CC1`, the Potency result in assay [15], in assay [2], in assay [3], in assay [19], in assay [4] and in assay [5] was “inactive” in each case. Also, the Potency result in assay [8], in [9], in [12] and in assay [13] was “inactive” each time. The Potency in assay [7] is 43.6 µM (active). Further, the activity change, positive = activation in assay [10] is -16.7%.

For the molecule `COc1ccc2nc(NC(=O)Nc3ccccc3)sc2c1`, the Potency in assay [1] is 0.389 µM (active); in assay [19], 10.6 µM (active); in [7], 19 µM (active); in assay [12], 5.35 µM (active). The Potency entry in [15], in assay [3], in assay [4], in [6], in assay [8] and in assay [9] was “inactive” in each case. In addition, the Potency entry in assay [11], in assay [13] and in [14] was “inactive” throughout. Besides, the outcome in assay [16] was inactive.

With `CCOC(=O)COc1ccc2c(c1)CC(NCC(O)c1cccc(Cl)c1)CC2` (configuration not stated), the Potency entry in assay [1], in assay [3], in assay [19], in assay [17], in [5] and in [7] was “inactive” each time. The Potency entry in [8], in assay [11], in assay [12], in assay [13] and in [14] was “inactive” in each case. The result in assay [16] was inactive. The activity change, positive = activation in [10] was -15.6%.

On to `CCC(=O)Nc1ccc(O)cc1`, for which the Potency entry in [1], in assay [15], in assay [2], in assay [4], in assay [6] and in [7] was “inactive” throughout. Besides, the Potency entry in [8], in [9], in [11], in assay [12], in assay [13] and in assay [14] was “inactive” each time. Also, the outcome in assay [16] was inactive.
